In all, about 320,000 compounds went through this assay and about 2,100 (0.66%) were called active. Not shown: some 53% with an inconclusive outcome. Calls come from the whole dose curve; as a rule, active = well fitted inhibition curve with a large enough effect in the signal ratio, with a control signal flat (not every such curve was filed as active); inconclusive = small, poorly fitted or top-dose-only effect, or effect the other way, or a change in a side signal; inactive = flat fitted curve, though single readings scatter; the % refers to the signal ratio. What follows is part of a selection rich in actives, with near analogues and random picks from the rest.

Experimental findings from PubChem BioAssay AID2685 (National Center for Advancing Translational Sciences (NCATS), 2010) are described below.
Potency is the fitted concentration of half-maximal effect.

A short description of this assay: qHTS Assay for Lipid Storage Modulators in Drosophila S3 Cells.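 For cell number change: cells counted by Cell Tracker Red CMTPX staining in the red channel.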 Conditions: BODIPY lipid droplet fluorescence, 18-24 h, cells fed with added oleic acid; cell number change: measured here: cell count max response; series mostly up to 46.1 µM. A digest of the protocol:
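Laser-scanning cytometry quantifies lipid droplet accumulation (500–530 nm total intensity; droplet/cell object ratio) in oleic acid-fed (400 uM added) Drosophila S3 cells treated with a concentration series. 20 uM Triacsin C defined 100% inhibition.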
`COc1ccc(S(=O)(=O)N2CCC(C(=O)NCc3cccc(OC)c3)CC2)cc1`: the Potency result was “inactive” and the cell number change is 29.1%. The like results for `CC(=O)N1CCc2cc(Br)cc(S(=O)(=O)N3CCCCCC3)c21` were, in that order, “inactive” and -5.11%. On to `O=C(CN1C(=O)S/C(=C/c2ccc(N3CCOCC3)cc2)C1=O)N1CCOCC1`, for which the Potency result is “inactive” and the cell number change is 13.3%. The like results for `COc1cc2c(cc1OC)C(COc1ccc(F)cc1)N(C(C)=O)CC2` (stereo unspecified) were, in that order, “inactive” and -4.23%. The matching figures for `Fc1ccc(-n2c(CN3CCCCC3)n[nH]c2=S)cc1`: 1.64 µM (active) and -100%.

On to `COc1cc(/C=N/NC(=O)c2ccc(CN3C(=O)c4cccc5cccc3c45)cc2)cc(OC)c1O`, for which the Potency is 3.26 µM (active) and the cell number change is -19.2%.

As to `COc1ccc(CC(=O)OCC(=O)N2CCCc3ccccc32)cc1`, the Potency entry was “inactive” and the cell number change came out at -4.06%. Take `COc1ccc(NC(=O)c2ccc3c(c2)n(C)c(=O)n3C)cc1`: the Potency entry was “inactive” and the cell number change is -1.07%. The like results for `O=C(O)c1cc2[nH]c3c(c2cc1Cl)CCCC3` were, in that order, 4.11 µM (active) and -7.3%. On to `CC(=O)Oc1ccc2nc(-c3cccs3)oc(=O)c2c1`, for which the Potency result is “inactive” and the cell number change was -22.5%. The matching figures for `COc1ccc(C)cc1NC(=O)C1CCCN(S(=O)(=O)c2cccc3cccnc23)C1` (stereo unspecified): “inactive” and 19.9%. The matching figures for `C/C(=N\NC(=O)c1ccccc1OCc1ccc(F)cc1)c1ccccn1`: “inactive” and -7.7%. The like results for `COC(=O)C1=C(C)NC2=C(C(=O)c3ccccc32)C1c1cccc(OC)c1` (stereo unspecified) were, in that order, “inactive” and -11.6%. On to `O=C(CCCN1C(=O)c2ccccc2C1=O)Nc1ccc(Br)cn1`, for which the Potency result was “inactive” and the cell number change was found to be 16.2%. On to `CCOc1ccc(CCNC(=O)c2ccc3ccccc3n2)cc1OCC`, for which the Potency is 8.2 µM (active) and the cell number change was -6.07%. The like results for `CCCNc1c(NS(=O)(=O)c2ccc(NC(=O)CC)cc2)c(=O)oc2ccccc12` were, in that order, “inactive” and -23.3%.

On to `COc1cc(OC)c(OC)cc1/C=N/n1c(C)nc2ccccc2c1=O`, for which the Potency entry is “inactive” and the cell number change worked out at 16.2%. The matching figures for `CCc1ccc(NS(=O)(=O)c2ccc(OC)c3ncccc23)cc1`: “inactive” and 5.2%. The matching figures for `COC(CNC(=O)c1ccc(N2CCC3(CC2)OCCO3)c([N+](=O)[O-])c1)OC`: “inactive” and -9.81%. The like results for `Cc1ccccc1C(=O)NC1CCN(C(=O)Nc2ccc(F)cc2)CC1` were, in that order, “inactive” and 8.56%.

Turning to `COc1ccc(C2=NN(C(=O)CSc3ncccn3)C(c3ccc(C)cc3)C2)cc1` (stereo unspecified), the Potency result is “inactive” and the cell number change was -13.1%. As to `O=C(Nc1ccccc1[N+](=O)[O-])C1(c2ccccc2)CCOCC1`, the Potency result is “inactive” and the cell number change is -9.86%. `COc1cccc(NC(=O)CN2C(=O)NC(C)(CCC(C)C)C2=O)c1` (stereo unspecified): the Potency result was “inactive” and the cell number change was 17.1%. In the case of `Cc1cccc(C(=O)Nc2ccc(O)cc2)c1`, the Potency entry was “inactive” and the cell number change is 4.55%.

In the case of `O=C(O)CCCCCCCCCC(=O)c1cccs1`, the Potency entry was “inactive” and the cell number change came to -19.9%.

Take `Cc1ccc(S(=O)(=O)NCC(=O)NCC(=O)N2CCC(C)CC2)cc1`: the Potency result was “inactive” and the cell number change was 27.4%.

`COc1ccccc1NC(=O)c1cccc2c(Br)cccc12`: the Potency entry was “inactive” and the cell number change came out at -20.6%.

Take `COc1ccc(NC(=O)CN2CCN(CC(=O)Nc3ccc(F)cc3)CC2)c(OC)c1`: the Potency was 18.4 µM (active) and the cell number change turned out to be 21.1%. The like results for `O=C(Nc1ccccc1)Nc1n[nH]c2nnc(-c3ccccc3)c(-c3ccccc3)c12` were, in that order, “inactive” and 9.52%. The like results for `Cc1cc(S(=O)(=O)NCC(C)C)ccc1OCC(=O)NCc1ccco1` were, in that order, “inactive” and 21.6%. The like results for `CC(=O)Nc1ccc(NC2=CC(=O)c3ccccc3C2=O)cc1` were, in that order, “inactive” and 4.49%.

As for `Cc1[nH]c(C)c(S(=O)(=O)NCCc2ccccc2)c1C(=O)N1CCCC1`, the Potency entry is “inactive” and the cell number change is 13.4%. As to `CCCC(C)n1[nH]c(=O)cc1N` (stereo unspecified), the Potency result was “inactive” and the cell number change was 0.134%.

For the compound `Cc1ccc(C)c(OCC(=O)Nc2ccncc2)c1`, the Potency entry is “inactive” and the cell number change was 4.4%. For `COC(=O)NNC(=O)c1ccccc1C`, the Potency is 25.9 µM (active) and the cell number change was -4.05%. For `O=C1c2ccccc2C(=O)N1CCCOc1ccccc1`, the Potency entry is “inactive” and the cell number change worked out at -1.01%. The like results for `Cc1cc(Cl)c2oc(C(=O)N(C)CCc3cnn(C)c3)c(C)c2c1` were, in that order, “inactive” and -0.298%. Take `Cc1ccc2occ(/C=N/NC(=O)c3ccccc3Br)c(=O)c2c1`: the Potency result is “inactive”.

As for `CCN1CCN(C(CNS(=O)(=O)c2ccc(Br)cc2)c2cccnc2)CC1` (stereo unspecified), the Potency entry is “inactive” and the cell number change amounted to -9.83%. The matching figures for `Cc1cc(-c2csc(N)n2)c(C)n1CCc1ccccc1`: “inactive” and -18.9%. For `CCOc1ccc(NC(=O)CSc2nc3ccccc3nc2N2CCOCC2)cc1`, the Potency was 20.6 µM (active) and the cell number change is -28%. Consider `CC1=C(C(=O)OC(C)(C)C)C(c2cccs2)NC(=O)N1` (stereo unspecified), for which the Potency entry was “inactive” and the cell number change stood at 16.7%.

In the case of `COc1cc(/C=C2\C(=N)N3N=CSC3=NC2=O)ccc1OS(=O)(=O)c1ccccc1`, the Potency is 2.06 µM (active) and the cell number change is -21.2%. `Cc1cc(C)c(NC2=NS(=O)(=O)c3ccccc32)c(C)c1`: the Potency was 16.4 µM (active).

Turning to `Cc1cccc(NC(=S)NCC(c2cccnc2)N2CCOCC2)c1` (stereo unspecified), the Potency result was “inactive” and the cell number change amounted to 16.1%.

As for `C/C(=N\NC(=O)c1ccc(Cl)cc1)c1cccc(NC(=O)c2cccnc2)c1`, the Potency result was “inactive” and the cell number change stood at 13.4%.

On to `COc1ccc(N(C(=O)Cn2nnc(-c3ccc(F)cc3)n2)C(C)C(=O)NC2CCCC2)cc1` (stereo unspecified), for which the Potency was 1.3 µM (active) and the cell number change is 10.5%. For `CSc1nsc(SCC(=O)Nc2ccc(Cl)c(C(=O)O)c2)n1`, the Potency was 1.46 µM (active) and the cell number change was 6.94%.

Regarding `CCOc1ccccc1CNC(=O)CCC(=O)N1Cc2ccccc2Oc2ncccc21`, the Potency entry is “inactive” and the cell number change worked out at -10.6%. Turning to `O=C(CN1C(=O)COc2ccccc21)N1CCOCC1`, the Potency result was “inactive”. For the compound `COc1ccccc1N1CCN(C(=O)c2c(C)cc(=O)oc2C)CC1`, the Potency entry was “inactive” and the cell number change came to -3.57%. Regarding `Cc1ccc(N2CCN(S(=O)(=O)c3ccc4c(c3)n(C)c(=O)c(=O)n4C)CC2C)cc1` (stereo unspecified), the Potency result was “inactive” and the cell number change worked out at 9.1%.

Consider `NC(=O)c1cc(S(=O)(=O)N2CCN(c3cccc(Cl)c3)CC2)cs1`, for which the Potency entry was “inactive” and the cell number change was 14.3%. The matching figures for `COc1ccc(NC(=O)c2ccc(C)cc2)c[n+]1[O-]`: “inactive” and 9.2%. The matching figures for `Oc1ccccc1-n1c(-c2ccccc2)ccc1-c1ccccc1`: 2.06 µM (active) and -6.63%. Take `COc1ccccc1NC(=O)C1CCCN(S(=O)(=O)c2ccc(-n3cnnn3)cc2)C1` (stereo unspecified): the Potency result is “inactive” and the cell number change amounted to -7.69%. The like results for `O=C(Cc1cccs1)Nc1ccccc1F` were, in that order, “inactive” and 10.1%. `COc1ccc(OC)c(S(=O)(=O)NNC(=S)Nc2ccc3c(c2)OCO3)c1`: the Potency result was “inactive” and the cell number change is 5.94%. `CC(C)(C)c1ccc(-n2ncc3c2CCCC3NC(=O)CCn2cncn2)cc1` (stereo unspecified): the Potency was 3.66 µM (active) and the cell number change is -29.9%.

Take `CC(C)Cn1c(CCCNC(=O)c2ccco2)nc2ccccc21`: the Potency result is “inactive”.
